Consider 22 compounds from PubChem BioAssay (NCATS).

Structures are written as SMILES. Inconclusive results are not listed. The source made the active and inactive calls. Unless noted, the call rests on the fitted dose curve; in most records, active means well fitted curve in the direction sought with a large enough effect; inconclusive means small, poorly fitted or top-dose-only effect, or another doubt; inactive means no such curve, though single readings can be large; an effect the other way counts as inactive or inconclusive.

Assay [1] is described as follows: High Content Imaging Cell-Based qHTS for Inhibitors of the mTORC1 Signaling Pathway in MEF (Tsc2-/-, p53-/-) Cells (AID 2666).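 Further: percent of cells scored positive for phospho-rpS6 Ser235/236 immunostaining by imaging.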 The procedure, abridged:
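Cells were plated, dosed with compound after 24 hrs, and incubated another 24 hrs at 37 degree Celsius. Fixed cells were immunostained for phospho-rpS6 Ser235/236 and counterstained, and the normalized signal was scored as % active cells against rapamycin and DMSO controls.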
(In general: Quantitative high-throughput screening tests each substance at several concentrations.)

A short description of assay [2]: High Content Imaging Cell-Based qHTS for Inhibitors of the mTORC1 Signaling Pathway in MEF Cells (AID 2667).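 Further: Tsc2-/- p53-/- MEFs stably re-expressing wild-type Tsc2 exposed 24 h; series mostly up to about 38 µM.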 The procedure, abridged: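 Immunofluorescence for rpS6 phosphorylation in MEFs of Tsc2-/-, p53-/- background rescued with WT Tsc2. Compound exposure lasted 24 hrs. Inhibition was scored against rapamycin-treated control wells.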
The nature of assay [3]: Cytometry Cell-Based qHTS for Inhibitors of the mTORC1 Signaling Pathway in MEF cells (AID 2668).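 Further: Tsc2-/- p53-/- mouse embryonic fibroblasts stably re-expressing wild-type Tsc2; percent cells positive for phospho-rpS6 Ser235/236 relative to propidium iodide stain; series mostly up to about 38 µM.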 The procedure, abridged: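 Read-out: phospho-rpS6 Ser235/236 immunofluorescence normalized to propidium iodide intensity, scored as % active cells against a rapamycin (7.5 nM) threshold. Cells: Tsc2-/-, p53-/- MEFs stably expressing WT Tsc2, compound-treated 24 hrs at 37 degree Celsius.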

Assay [4] can be described thus: Validation screen for small molecules that induce DNA re-replication in MCF 10A normal breast cells (AID 463097). Further: nearly all actives have a fitted effect of over 60% in size. Further: potency means the concentration at half of the fitted maximal effect. The procedure, abridged:
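250 MCF 10A cells/well; compound pin-transferred; 48 hr, 37 C, 5% CO2; Hoechst 40 min; imaged 405/500-530 nm. Hits = more high-intensity nuclei.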

Assay [5] addresses Ubiquitin carboxyl-terminal hydrolase 2 (Homo sapiens) (UniProt O75604). The experiment in a line: qHTS Validation Assay for Inhibitors of Ubiquitin-specific Protease USP2a Using CHOP2 as the Reporter (AID 463106). A digest of the protocol:
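10nM USP2 core + cpd, 30min RT; add 25nM Ub-CHOP2/25nM substrate; 60min RT; FI 485/531nm. Buffer Tris pH 8.0, CaCl2, BME, CHAPS. Norm. to NEM = 100% inhibition; time-zero read flags fluorescent artifacts.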

In assay [6] the target is DNA polymerase III PolC-type (Bacillus subtilis (strain 168)) (UniProt P13267). The experiment in a line: qHTS Validation Assay for the Inhibitors of DNA Replication in Gram-Positive Bacteria (AID 485295).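 Further: reconstituted holoenzyme with PolC plus beta clamp SSB and primase; PicoGreen fluorescence of double-stranded DNA made on primed circular M13 template; series mostly up to about 57 µM.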 A digest of the protocol: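 PicoGreen fluorescence (ex 480–485/em 535–540 nm) reports dsDNA synthesized on ssM13Gori template with dNTPs/NTPs. Enzyme: holoenzyme rebuilt from purified PolC, beta subunit, SSB and primase. Compound preincubated before substrate addition; RT throughout.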
DNA polymerase III PolC-type (Bacillus subtilis (strain 168)), sequence (P13267 whole entry, looked up): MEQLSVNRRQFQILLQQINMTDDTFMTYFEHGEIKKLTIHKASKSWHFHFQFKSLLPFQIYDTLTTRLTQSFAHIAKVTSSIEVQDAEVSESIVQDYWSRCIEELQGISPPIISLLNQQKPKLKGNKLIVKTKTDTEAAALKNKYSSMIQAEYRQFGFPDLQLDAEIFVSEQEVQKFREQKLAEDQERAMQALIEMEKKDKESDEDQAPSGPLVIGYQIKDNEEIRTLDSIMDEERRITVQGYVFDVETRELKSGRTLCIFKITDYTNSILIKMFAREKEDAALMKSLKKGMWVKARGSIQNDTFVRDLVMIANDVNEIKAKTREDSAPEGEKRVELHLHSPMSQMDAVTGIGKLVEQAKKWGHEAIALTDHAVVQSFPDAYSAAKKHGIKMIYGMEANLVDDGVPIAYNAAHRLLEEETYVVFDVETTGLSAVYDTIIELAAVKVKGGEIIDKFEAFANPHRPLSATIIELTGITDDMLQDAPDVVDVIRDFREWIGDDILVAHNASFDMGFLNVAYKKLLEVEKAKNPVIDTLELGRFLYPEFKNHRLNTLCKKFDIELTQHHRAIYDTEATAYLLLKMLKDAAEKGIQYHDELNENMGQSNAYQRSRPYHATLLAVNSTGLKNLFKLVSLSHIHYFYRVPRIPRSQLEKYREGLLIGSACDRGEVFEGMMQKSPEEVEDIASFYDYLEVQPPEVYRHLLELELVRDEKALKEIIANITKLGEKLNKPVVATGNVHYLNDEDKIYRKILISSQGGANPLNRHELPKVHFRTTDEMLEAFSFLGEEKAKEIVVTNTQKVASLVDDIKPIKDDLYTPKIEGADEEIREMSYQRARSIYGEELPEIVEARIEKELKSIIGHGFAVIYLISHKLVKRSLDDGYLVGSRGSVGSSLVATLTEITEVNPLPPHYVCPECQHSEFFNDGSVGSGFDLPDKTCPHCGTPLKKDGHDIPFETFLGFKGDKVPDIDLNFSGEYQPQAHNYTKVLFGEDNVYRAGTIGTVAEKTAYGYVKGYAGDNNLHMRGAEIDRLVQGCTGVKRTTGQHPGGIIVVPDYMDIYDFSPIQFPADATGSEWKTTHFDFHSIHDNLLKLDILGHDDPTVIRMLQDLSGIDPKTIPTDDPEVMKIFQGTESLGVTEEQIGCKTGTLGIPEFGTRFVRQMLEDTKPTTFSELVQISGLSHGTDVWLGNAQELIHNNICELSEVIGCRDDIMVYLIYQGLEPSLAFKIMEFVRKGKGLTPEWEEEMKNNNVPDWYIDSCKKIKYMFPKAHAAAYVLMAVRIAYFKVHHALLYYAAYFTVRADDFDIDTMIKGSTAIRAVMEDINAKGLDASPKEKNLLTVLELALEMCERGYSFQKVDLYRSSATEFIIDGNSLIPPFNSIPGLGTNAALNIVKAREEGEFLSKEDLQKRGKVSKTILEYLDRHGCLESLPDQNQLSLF

The target of assay [7] is Tumor susceptibility gene 101 protein (Homo sapiens) (UniProt Q99816). The experiment in a line: qHTS Validation Assay for Iinhibitors of HIV-1 Budding by Blocking the Interaction of PTAP/TSG101 (AID 485342; calls by dose curve). A digest of the protocol: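 FP read-out: FITC-PTAP peptide, 50 nM final, binding Tsg101 binding domain, 10 uM final; 20 min r.t.; 10 mM HEPES pH 7.5, 0.15 M NaCl, 0.01% Tween 20, 3 mM EDTA, 0.1 mM TCEP.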
Tumor susceptibility gene 101 protein (Homo sapiens), sequence (Q99816 whole entry, looked up, the tested form may be a part): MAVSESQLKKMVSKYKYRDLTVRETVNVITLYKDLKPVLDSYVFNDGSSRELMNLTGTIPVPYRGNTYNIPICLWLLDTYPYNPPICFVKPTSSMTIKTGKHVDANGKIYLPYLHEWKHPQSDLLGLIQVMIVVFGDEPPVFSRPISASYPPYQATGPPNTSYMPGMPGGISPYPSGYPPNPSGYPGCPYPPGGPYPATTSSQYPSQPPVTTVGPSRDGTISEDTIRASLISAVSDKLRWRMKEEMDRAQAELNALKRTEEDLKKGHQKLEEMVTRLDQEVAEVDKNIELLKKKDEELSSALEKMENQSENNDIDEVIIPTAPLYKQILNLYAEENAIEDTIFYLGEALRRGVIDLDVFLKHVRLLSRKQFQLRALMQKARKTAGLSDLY

Assay [8] is described as follows: qHTS Validation Assay to Find Inhibitors of Chronic Active B-Cell Receptor Signaling (AID 485345; active means well fitted curve in the direction sought with a large enough effect in the main read-out, with a control signal flat, not every such curve was filed as active). The procedure, abridged:
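Read-out: ratio of filter-corrected green (IkappaBalpha fusion) to red (native) luciferase signal in doxycycline-induced TMD8 cells after 4 h at 37C. Titration spanned 46 uM–3 nM; Data were normalised to basal cells and 10 uM MG-132 wells.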

The target of assay [9] is Beta-2 adrenergic receptor (Homo sapiens) (UniProt P07550). The assay can be described thus: qHTS validation assay of beta-arrestin-biased ligands of beta2-adrenergic receptor (AID 485366). A digest of the protocol: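 Tango cells expressing recombinant beta2-AR and beta-arrestin with tTA-driven luciferase, in DMEM with 1% FBS. Compounds were titrated up to 46 microM for 18 hr at 37 degrees C. Luminescence was read 15 min after substrate; curves were fitted and class-assigned.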
Beta-2 adrenergic receptor (Homo sapiens), sequence (P07550 whole entry, looked up): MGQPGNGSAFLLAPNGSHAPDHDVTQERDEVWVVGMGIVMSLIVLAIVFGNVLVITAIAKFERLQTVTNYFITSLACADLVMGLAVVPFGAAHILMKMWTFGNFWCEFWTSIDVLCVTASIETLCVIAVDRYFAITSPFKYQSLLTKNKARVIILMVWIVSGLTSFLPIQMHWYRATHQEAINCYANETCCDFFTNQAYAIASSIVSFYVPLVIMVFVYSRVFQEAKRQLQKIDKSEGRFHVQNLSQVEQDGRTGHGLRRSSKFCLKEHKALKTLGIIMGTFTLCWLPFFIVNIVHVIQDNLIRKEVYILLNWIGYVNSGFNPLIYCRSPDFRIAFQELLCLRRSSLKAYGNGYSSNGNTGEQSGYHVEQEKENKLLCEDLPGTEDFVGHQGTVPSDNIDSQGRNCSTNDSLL

Assay [10] has as its target ATP-dependent 6-phosphofructokinase (Trypanosoma brucei brucei) (UniProt O15648). The assay can be described thus: qHTS Validation Assay to Find Inhibitors of T. brucei phosphofructokinase (AID 485368). The following applies: outcome: dose series up to 57.5 µM. A digest of the protocol:
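Activity was read as ADP production by luminescence (ADP-Glo) after 45 min at room temperature. The enzyme was 1.25nM PFK in 0.1M TEA pH 8.0 with 0.5 mM F6P, 0.1mM ATP and 5 mM MgCl2. Compounds were titrated up to 57 uM and % activity normalized to no-enzyme and full-enzyme controls.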

Ubiquitin carboxyl-terminal hydrolase 2 (Homo sapiens), sequence (O75604 whole entry, looked up): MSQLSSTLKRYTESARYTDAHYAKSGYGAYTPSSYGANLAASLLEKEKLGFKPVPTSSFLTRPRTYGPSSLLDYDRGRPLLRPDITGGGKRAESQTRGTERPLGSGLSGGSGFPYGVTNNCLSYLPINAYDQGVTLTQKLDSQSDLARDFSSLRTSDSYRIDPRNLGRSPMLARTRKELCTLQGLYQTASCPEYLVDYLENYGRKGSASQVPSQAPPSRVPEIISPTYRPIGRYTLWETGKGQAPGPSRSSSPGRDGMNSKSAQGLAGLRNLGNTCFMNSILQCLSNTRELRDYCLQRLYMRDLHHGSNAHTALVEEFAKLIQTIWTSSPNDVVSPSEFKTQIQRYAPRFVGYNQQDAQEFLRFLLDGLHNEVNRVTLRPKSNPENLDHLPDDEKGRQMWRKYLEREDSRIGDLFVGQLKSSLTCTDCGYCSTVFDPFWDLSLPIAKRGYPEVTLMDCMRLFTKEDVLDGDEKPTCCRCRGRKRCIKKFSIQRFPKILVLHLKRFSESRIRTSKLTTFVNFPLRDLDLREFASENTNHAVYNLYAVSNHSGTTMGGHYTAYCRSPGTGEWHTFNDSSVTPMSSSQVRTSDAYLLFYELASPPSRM
ATP-dependent 6-phosphofructokinase (Trypanosoma brucei brucei), sequence (O15648 whole entry, looked up): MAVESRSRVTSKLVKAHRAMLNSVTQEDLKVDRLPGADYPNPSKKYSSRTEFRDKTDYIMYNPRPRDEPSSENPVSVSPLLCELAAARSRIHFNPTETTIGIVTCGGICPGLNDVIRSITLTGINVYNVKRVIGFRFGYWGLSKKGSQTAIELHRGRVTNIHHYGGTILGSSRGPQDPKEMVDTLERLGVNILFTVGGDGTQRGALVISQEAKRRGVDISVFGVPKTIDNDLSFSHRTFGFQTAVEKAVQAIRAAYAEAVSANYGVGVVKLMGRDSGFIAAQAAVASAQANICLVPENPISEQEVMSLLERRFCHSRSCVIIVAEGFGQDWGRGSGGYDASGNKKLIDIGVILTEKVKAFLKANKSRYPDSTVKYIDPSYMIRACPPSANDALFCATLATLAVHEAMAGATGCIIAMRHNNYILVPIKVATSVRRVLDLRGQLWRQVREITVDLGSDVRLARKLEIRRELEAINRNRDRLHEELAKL

`O=C(CCNNC(=O)c1ccncc1)NCc1ccccc1`: the Potency entry in assay [1], in assay [2], in [3], in [4], in assay [6] and in [8] was “inactive” in each case. In addition, the result in [5], in [7], in assay [9] and in assay [10] was inactive.
`CC(=O)OCC1=C(C(=O)O)N2C(=O)[C@@H](NC(=O)Cc3cccs3)[C@H]2SC1`: the Potency result in assay [1], in assay [2], in assay [3], in assay [4], in assay [6] and in assay [8] was “inactive” each time. The outcome in assay [5], in [7] and in assay [9] was inactive.
With `OCCN1CCN(CCCN2c3ccccc3C=Cc3ccccc32)CC1`, the Potency entry in [1], in [2], in assay [3], in assay [4], in assay [6] and in [8] was “inactive” throughout. Also, the compound was called inactive in assay [5], in assay [7] and in assay [9].
As to `CC(C)[N+](C)(CCOC(=O)C1c2ccccc2Oc2ccccc21)C(C)C`, the Potency entry in [1], in assay [2], in assay [3], in assay [4], in assay [6] and in assay [8] was “inactive” throughout. Moreover, the outcome in [5], in assay [7], in assay [9] and in assay [10] was inactive.
As for `CCCCNC(=O)NS(=O)(=O)c1ccc(C)cc1`, the Potency entry in [1], in [2], in assay [3], in assay [4], in [6] and in [8] was “inactive” in each case. Besides, the result in [5], in [7], in [9] and in assay [10] was inactive.
Consider `CN1CCN(C2=Nc3ccccc3Oc3ccc(Cl)cc32)CC1`, for which the Potency entry in [1], in assay [2], in assay [3], in assay [4], in assay [6] and in assay [8] was “inactive” in each case. The compound was classed as inactive in assay [5], in assay [7], in [9] and in [10].
For `Fc1ccc(C(c2ccc(F)cc2)N2CCN(C/C=C/c3ccccc3)CC2)cc1`, the Potency result in assay [1], in [2], in [3], in [6] and in [8] was “inactive” throughout. Also, the Potency in assay [4] was 12.6 µM (active). Besides, the call in assay [5], in assay [7] and in assay [9] was inactive.
Consider `CCCCCN(CCCCC)C(=O)C(CCC(=O)O)NC(=O)c1ccc(Cl)c(Cl)c1` (stereo unspecified), for which the Potency entry in assay [1], in assay [2], in [3], in assay [4], in assay [6] and in assay [8] was “inactive” throughout. Moreover, the result in [5], in assay [7] and in assay [9] was inactive.
Turning to `Nc1c2c(nc3ccccc13)CCCC2O` (stereo unspecified), the Potency result in assay [1], in assay [2], in assay [3], in [4], in [6] and in [8] was “inactive” throughout. For the same compound, the compound was called inactive in [5], in assay [7] and in assay [9].
For `NC(=O)c1ncn([C@@H]2O[C@H](CO)[C@@H](O)[C@H]2O)c1O`, the Potency entry in assay [1], in [2], in [3], in [4], in assay [6] and in [8] was “inactive” throughout. Besides, the result in assay [5], in [7] and in assay [9] was inactive.
On to `NCCCNCCSP(=O)(O)O`, for which the Potency result in assay [1], in [2], in assay [3], in [4], in assay [6] and in assay [8] was “inactive” each time. The result in assay [5], in assay [7], in assay [9] and in assay [10] was inactive.
As to `NC(Cc1ccc(Cl)cc1)C(=O)O` (stereo unspecified), the Potency result in assay [1], in assay [2], in [3], in [4], in assay [6] and in assay [8] was “inactive” throughout. For the same compound, the outcome in [5], in assay [7], in assay [9] and in assay [10] was inactive.
Regarding `CN(C)CCOC(=O)COc1ccc(Cl)cc1`, the Potency result in assay [1], in assay [2], in assay [3], in assay [4], in assay [6] and in [8] was “inactive” in each case. Moreover, the outcome in [5], in assay [7] and in assay [9] was inactive.
Take `CN(C)CCN(Cc1cccs1)c1ccccn1`: the Potency result in [1], in assay [2], in assay [3], in assay [4], in [6] and in assay [8] was “inactive” each time. The outcome in assay [5], in assay [7], in assay [9] and in assay [10] was inactive.
As for `CNC1(C)C2CCC(C2)C1(C)C` (stereo unspecified), the Potency result in [1], in assay [2], in assay [3], in [4], in [6] and in [8] was “inactive” in each case. Further, the compound was classed as inactive in assay [5], in [7], in assay [9] and in assay [10].
As for `CC[N+](C)(C)c1cccc(O)c1`, the Potency result in [1], in assay [2], in assay [3], in assay [4], in assay [6] and in assay [8] was “inactive” in each case. For the same compound, the call in assay [5], in assay [7], in assay [9] and in [10] was inactive.
On to `O=C(O)CN(CCOCCOCCN(CC(=O)O)CC(=O)O)CC(=O)O`, for which the Potency entry in assay [1], in assay [2], in assay [3], in assay [4], in assay [6] and in assay [8] was “inactive” each time. The compound was called inactive in [5], in [7], in assay [9] and in assay [10].
In the case of `COc1ccc([C@@H]2Sc3ccccc3N(CCN(C)C)C(=O)[C@@H]2OC(C)=O)cc1`, the Potency entry in assay [1], in assay [2], in [3], in [4], in assay [6] and in assay [8] was “inactive” throughout. The compound was called inactive in assay [5], in assay [7], in assay [9] and in [10].
For `CCCNC(C)C(=O)Nc1ccccc1C` (stereo unspecified), the Potency result in assay [1], in assay [2], in [3], in [4], in assay [6] and in assay [8] was “inactive” in each case. The outcome in assay [5], in [7], in assay [9] and in assay [10] was inactive.
`CCN1CCc2nc(N)oc2CC1`: the Potency result in [1], in assay [2], in assay [3], in assay [4], in assay [6] and in assay [8] was “inactive” in each case. Further, the call in assay [5], in [7], in [9] and in [10] was inactive.
As to `CN(C)C/C=C(/c1ccc(Br)cc1)c1cccnc1`, the Potency entry in assay [1], in assay [2], in assay [3], in assay [4], in [6] and in [8] was “inactive” throughout. The result in [5], in assay [7], in assay [9] and in assay [10] was inactive.
For `COCCc1ccc(OCC(O)CNC(C)C)cc1` (stereo unspecified), the Potency entry in [1], in assay [2], in assay [3], in [4], in assay [6] and in assay [8] was “inactive” in each case. Besides, the compound was classed as inactive in [5] and in assay [7].
